Source: PMC8384837, “Expanding the binding specificity for RNA recognition by a PUF domain”
Positions count from the first letter of the chain named.

Key:
Assay in all cases: yeast three-hybrid, YBZ-1, SC-Leu-His + 0.5 mM 3-AT, 4 days
Conditions in all cases: tags: N-Gal4 AD-HA kept; label: inside an RPR1-promoter hybrid RNA with tandem MS2 sites; ssRNA
[1] = target: T1, PUM1 PUF domain R6-SWK (Homo sapiens, UniProt Q14671 828-1176, N1043S;Y1044W;Q1047K)
T1 sequence: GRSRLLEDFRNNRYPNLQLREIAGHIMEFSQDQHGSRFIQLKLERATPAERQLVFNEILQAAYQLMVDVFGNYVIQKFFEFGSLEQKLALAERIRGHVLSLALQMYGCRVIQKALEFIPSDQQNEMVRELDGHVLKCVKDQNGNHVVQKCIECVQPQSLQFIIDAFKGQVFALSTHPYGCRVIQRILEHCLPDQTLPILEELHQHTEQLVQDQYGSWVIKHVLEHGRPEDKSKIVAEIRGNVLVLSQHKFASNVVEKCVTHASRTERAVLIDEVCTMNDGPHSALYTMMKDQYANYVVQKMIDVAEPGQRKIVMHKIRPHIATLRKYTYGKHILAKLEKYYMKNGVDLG
How it was run: (§1)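 Sequencing with Illumina followed PCR amplification of the repeat regions from transformants grown four days on SC-Leu (input) or SC-Leu-His + 0.5 mM 3-AT (selection). The transformants were strain YBZ-1 with a LexA–MS2 coat fusion and a HIS3 reporter, carrying Pumilio-1 PUF domain libraries and matching RNA elements. The interaction score is the log change in variant frequency from input to selection, computed in log2 with a pseudocount of 1 for absent variants.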

[2] = target: PUM1 PUF domain R3-SPS (Homo sapiens, UniProt Q14671 828-1176, C935S;R936P;Q939S)
How it was run: as §1

[3] = target: PUM1 PUF domain R5-FRD (Homo sapiens, UniProt Q14671 828-1176, C1007F;Q1011D)
How it was run: as §1

[4] = target: PUM1 PUF domain R8-RRI (Homo sapiens, UniProt Q14671 828-1176, N1122R;Y1123R;Q1126I)
How it was run: as §1

[5] = target: T2, PUM1 PUF domain R6-RHR (Homo sapiens, UniProt Q14671 828-1176, N1043R;Y1044H;Q1047R)
T2 sequence: T1 sequence with S216R, W217H, K220R
How it was run: as §1

[6] = target: PUM1 PUF domain R5-IFM (Homo sapiens, UniProt Q14671 828-1176, C1007I;R1008F;Q1011M)
How it was run: as §1

[7] = target: PUM1 PUF domain R8-WYR (Homo sapiens, UniProt Q14671 828-1176, N1122W;Q1126R)
How it was run: as §1

[8] = target: PUM1 PUF domain R5-RQM (Homo sapiens, UniProt Q14671 828-1176, C1007R;R1008Q;Q1011M)
How it was run: as §1

[9] = target: PUM1 PUF domain R3-LRS (Homo sapiens, UniProt Q14671 828-1176, C935L;Q939S)
How it was run: as §1

[10] = target: PUM1 PUF domain R5-NTR (Homo sapiens, UniProt Q14671 828-1176, C1007N;R1008T;Q1011R)
How it was run: as §1

[11] = target: PUM1 PUF domain R1-NIG (Homo sapiens, UniProt Q14671 828-1176, S863N;R864I;Q867G)
How it was run: as §1

[12] = target: PUM1 PUF domain R8-HYL (Homo sapiens, UniProt Q14671 828-1176, N1122H;Q1126L)
How it was run: as §1

GGCUAGAACUAGUGGAUCCCCCGGCGCCCGGCGGCUCGAGCCCGGGUAAGUGUAAAUAGUCUGCAUGCCGCCGGGCGCCAUGCCUGCAGGUCGACUCUAGAAAACAUG
binding signal [1]: 6.97 log2 enrichment (interaction score)
binding signal [2]: 3.13 log2 enrichment (interaction score)
binding signal [3]: 1.06 log2 enrichment (interaction score)
binding signal [4]: 1.24 log2 enrichment (interaction score)
binding signal [5]: 3.36 log2 enrichment (interaction score)
binding signal [6]: 2.52 log2 enrichment (interaction score)
binding signal [7]: 4.75 log2 enrichment (interaction score)
binding signal [8]: 2.06 log2 enrichment (interaction score)

GGCUAGAACUAGUGGAUCCCCCGGCGCCCGGCGGCUCGAGCCCGGGUAAGUGAAAAUAGUCUGCAUGCCGCCGGGCGCCAUGCCUGCAGGUCGACUCUAGAAAACAUG
binding signal [1]: 1.25 log2 enrichment (interaction score)
binding signal [5]: 1.86 log2 enrichment (interaction score)

GGCUAGAACUAGUGGAUCCCCCGGCGCCCGGCGGCUCGAGCCCGGGUAAGUGUAAUUAGUCUGCAUGCCGCCGGGCGCCAUGCCUGCAGGUCGACUCUAGAAAACAUG
binding signal [2]: 1.47 log2 enrichment (interaction score)
binding signal [9]: 1.26 log2 enrichment (interaction score)

GGCUAGAACUAGUGGAUCCCCCGGCGCCCGGCGGCUCGAGCCCGGGUAAGUGUCAAUAGUCUGCAUGCCGCCGGGCGCCAUGCCUGCAGGUCGACUCUAGAAAACAUG
binding signal [3]: 2.84 log2 enrichment (interaction score)
binding signal [10]: 5.46 log2 enrichment (interaction score)
binding signal [8]: 4.46 log2 enrichment (interaction score)

GGCUAGAACUAGUGGAUCCCCCGGCGCCCGGCGGCUCGAGCCCGGGUAAGUGUAAAUUGUCUGCAUGCCGCCGGGCGCCAUGCCUGCAGGUCGACUCUAGAAAACAUG
binding signal [11]: 3.06 log2 enrichment (interaction score)

GGCUAGAACUAGUGGAUCCCCCGGCGCCCGGCGGCUCGAGCCCGGGUAAGCGUAAAUAGUCUGCAUGCCGCCGGGCGCCAUGCCUGCAGGUCGACUCUAGAAAACAUG
binding signal [4]: 2.58 log2 enrichment (interaction score)
binding signal [12]: 2.26 log2 enrichment (interaction score)
binding signal [7]: 4.97 log2 enrichment (interaction score)

GGCUAGAACUAGUGGAUCCCCCGGCGCCCGGCGGCUCGAGCCCGGGUAAGUGUAAGUAGUCUGCAUGCCGCCGGGCGCCAUGCCUGCAGGUCGACUCUAGAAAACAUG
binding signal [9]: 4.15 log2 enrichment (interaction score)
